These results are taken from PubChem BioAssay (NCATS).

Inconclusive results are not listed. Entries that show only a call come without a potency. Active and inactive are the calls of the source. Calls follow the shape of the dose curve; as a rule, active = well fitted curve in the direction sought with a large enough effect; inconclusive = small, poorly fitted or top-dose-only effect, or another doubt; inactive = no such curve, though single readings can be large; an effect the other way counts as inactive or inconclusive.

Test [1] is described as follows: qHTS Assay for Identification of Small Molecule Agonists for NFkB Signaling Pathway. (AID 624478). An outline of the steps: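 NFkB-bla ME-180 cells carry a beta-lactamase reporter. They received compound plus TNF alpha at 10 pM final (its EC50) for 5 h at 37 C. Reporter activity was read as 460/530 nm emission ratio after 2 h LiveBLAzer substrate loading.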
Background: In qHTS, concentration-response curves come from the screen itself.

The nature of test [2]: Cytotoxicity counterscreen for NFkB agonists and antagonists (AID 624476).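 Also: cells exposed to compound for 48 hours.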 Also: potency is read from the fitted curve at half-maximal effect.

As to `CN(C)CCCNC(=O)c1ccc(-c2cc(O)c3ncccc3c2)cc1`, the outcome in test [1] was inactive.

In the case of `CCC(=O)N1CCN(c2ccc(-n3c(=O)ccc4cnc5ccc(-c6cnc7ccccc7c6)cc5c43)cc2C(F)(F)F)CC1`, the Potency in test [2] is 13.2 µM (active). For the same compound, the call in test [1] was inactive.

For `CCC=CC[C@H]1C(=O)CC[C@@H]1CC(=O)OC`, the Potency entry in test [2] is “inactive”. Further, the compound was classed as inactive in test [1].

Consider `CC(C)C[C@@H](C(=O)N[C@H](C(=O)OC1CCCC1)c1ccccc1)[C@H](O)C(=O)NO`, for which, in test [2], the Potency result was “inactive”. Besides, the result in test [1] was inactive.

`CC(C)Oc1cc(Nc2nc(N[C@@H](C)c3ccc(F)cn3)ncc2Cl)[nH]n1`: the Potency in test [2] is 2.96 µM (active). In addition, in test [1], the compound was called inactive.

Regarding `CNC(=O)c1cc(Oc2ccc(NC(=O)Nc3ccc(Cl)c(C(F)(F)F)c3)c(F)c2)ccn1`, the Potency in test [2] is 5.26 µM (active). The call in test [1] was inactive.

In the case of `COc1cc2nccc(Oc3ccc(NC(=O)Nc4cc(C)on4)c(Cl)c3)c2cc1OC`, in test [2], the Potency result was “inactive”. In test [1], the compound was classed as inactive.

Take `Cc1cccc(Nc2nc(N[C@@H]3CCCC[C@H]3N)ncc2C(N)=O)c1`: the Potency entry in test [2] is “inactive”. Also, the compound was called inactive in test [1].

`O=C(O)c1ccc(O)c2ncc(N3CCOCC3)cc12`: in test [2], the Potency entry was “inactive”. The compound was called inactive in test [1].

On to `Cc1ccc(C(=O)N(CCCN)[C@@H](c2nc3cc(Cl)ccc3c(=O)n2Cc2ccccc2)C(C)C)cc1`, for which, in test [2], the Potency is 23.5 µM (active). Further, in test [1], the compound was classed as inactive.

`CC(=O)NCCC(=O)N[C@@H](CCC(N)=O)C(=O)N[C@@H](CO)C(=O)N[C@@H](CCC(N)=O)C(=O)N[C@@H](CCC(N)=O)C(=O)N[C@H](C(=O)N[C@@H](Cc1ccccc1)C(=O)N[C@]1(C)CCCCCCC=CCCC[C@@](C)(C(=O)N[C@@H](CCC(N)=O)C(=O)N[C@@H](CC(N)=O)C(N)=O)NC(=O)[C@H](CC(C)C)NC(=O)[C@H](CC(C)C)NC(=O)[C@@H](CCCNC(=N)N)NC(=O)[C@H](Cc2c[nH]c3ccccc23)NC(=O)[C@H](CC(C)C)NC(=O)[C@H](CC(N)=O)NC1=O)[C@H](C)O`: the result in test [1] was inactive.

Turning to `CC(C)C[C@H](NC(=O)c1cc2ccccc2s1)C(=O)N1CCN(C(=O)[C@H](CO)NS(=O)(=O)c2ccc(Cl)cc2Cl)CC1`, the Potency result in test [2] is “inactive”. Also, the outcome in test [1] was inactive.

For the compound `COC(=O)Nc1ccc(-c2nc(N3CCOCC3)c3cnn(C4CCN(C(=O)OC)CC4)c3n2)cc1`, in test [1], the compound was called inactive.

Turning to `CC1=C[C@@H]2[C@@H]([C@@H](O)C[C@@]3(C)[C@H]2C[C@@H](C)[C@]3(O)C(=O)CO)[C@@]2(C)Cc3cnn(-c4ccccc4)c3C=C12`, in test [1], the result was inactive.

Regarding `CC(=O)Nc1cccc(-n2c(=O)n(C3CC3)c(=O)c3c(Nc4ccc(I)cc4F)n(C)c(=O)c(C)c32)c1`, the outcome in test [1] was inactive.

For `Cc1c(C(=O)Nc2ccc(N3C[C@@H](C)O[C@@H](C)C3)nc2)cccc1-c1ccc(OC(F)(F)F)cc1`, the call in test [1] was inactive.

As for `COc1ccc(CCN(C)CCCOc2ccc(S(=O)(=O)c3[nH]c4ccccc4c3C(C)C)cc2)cc1OC`, the compound was called inactive in test [1].

As for `CCNC(=O)c1noc(-c2cc(C(C)C)c(O)cc2O)c1-c1ccc(CN2CCOCC2)cc1`, the Potency result in test [2] was “inactive”. In test [1], the result was inactive.

For `Cc1ccc(NC(=O)c2ccc(CN3CCN(C)CC3)cc2)cc1Nc1nc(-c2cccnc2)cs1`, the Potency entry in test [2] is “inactive”. In addition, the compound was classed as inactive in test [1].

Consider `OCCn1cc(-c2ccc3c(c2)CCC3=NO)c(-c2ccncc2)n1`, for which, in test [2], the Potency entry was “inactive”. Moreover, the call in test [1] was inactive.

In the case of `CCc1cc(-c2n[nH]c(C)c2-c2ccc3c(c2)OCCO3)c(O)cc1O`, the compound was called inactive in test [1].

As for `CCCCn1c(=O)n(Cc2ccccc2F)c(=O)c2[nH]c(Cc3ccc(NC(C)=O)cc3)nc21`, in test [2], the Potency result was “inactive”. The compound was called inactive in test [1].

On to `COc1c(C)cnc(Cn2cnc3c(Cl)nc(N)nc32)c1C`, for which, in test [2], the Potency result is “inactive”. The call in test [1] was inactive.

For `CN1C(=O)C(Cc2c[nH]c3ccccc23)NC1=S` (configuration not stated), in test [2], the Potency entry is “inactive”. Further, in test [1], the outcome was inactive.

Turning to `Cc1nn(Cc2ccccc2Cl)c(C)c1CN(C)CC(O)COc1ccc(Cl)cc1` (configuration not stated), in test [2], the Potency result is “inactive”. Further, the compound was called inactive in test [1].

As for `O=C(Nc1ccc(OC(F)(F)F)cc1)c1sccc1NCc1ccnc2ccccc12`, the Potency in test [2] is 33.2 µM (active). Also, the result in test [1] was inactive.

Turning to `CCCCCCCCCCCCCC(=O)N[C@H](CO)[C@H](O)c1ccc([N+](=O)[O-])cc1`, the compound was called inactive in test [1].

Take `O=C(Nc1cccc(Cl)c1)Nc1ncc(CCNc2ncnc3ccsc23)s1`: the outcome in test [1] was inactive.

For the compound `CC(C)(C)c1[nH]cnc1C=c1[nH]c(=O)c(=Cc2ccccc2)[nH]c1=O`, the compound was called inactive in test [1].
